The nature of assay [1]: ACEA_ER_80hr: ACEA Biosciences xCELLigence Real-Time Cell Analysis on Estrogen Receptor Agonism for Proliferation (AID 2282667; active means hit-call score of the fitted dose curve at least 0.9, where 1 is the maximum). The settings on record: T47D proliferation, impedance (xCELLigence), 80 h. The gist of the method: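 Cell-growth kinetics were measured by impedance in T47D cells treated continuously with compound (top 100 uM final, 1:4 steps, 8 points). Activity at 80 h was scored as signal gain over the DMSO baseline.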

Assay [2] is described as follows: APR_HepG2_CellCycleArrest_24hr: Apredica 24-hour HepG2 Assay for Cell Cycle Arrest (AID 2282905).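 Further: cell cycle arrest scored as ratio of 2N to 4N nuclear DNA content.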 To be noted: imaging, actives raise or lower the signal. Put shortly:
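Compounds at 0.39–200 uM (0.5% DMSO) for 24 h, then fixed and Hoechst 33342 stained. Cell-cycle analysis of nuclear DNA content by high-content imaging, fitted bidirectionally versus DMSO.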

The nature of assay [3]: APR_HepG2_NuclearSize_24hr: Apredica 24-hour HepG2 Assay for Nuclear Size (AID 2282907). The settings on record: high-content imaging, actives raise or lower the signal. The gist of the method: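 HepG2 cells exposed 24 h to compounds at 0.39–200 uM (0.5% DMSO), fixed, Hoechst 33342 stained and imaged at 20x; nuclear diameter measured by automated image analysis, fitted bidirectionally against DMSO controls.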

Assay [4] can be described thus: APR_HepG2_CellLoss_24hr: Apredica 24-hour HepG2 Assay for Cell Loss (AID 2282908).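 On AC50: fit in both directions so a hit may be cell loss or gain.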 To be noted: high-content imaging. The gist of the method: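 HepG2 cells exposed 24 hr to 0.39–200 uM compound in duplicate at 0.5% v/v final DMSO. Cells fixed in 3.7% formaldehyde and Hoechst 33342-stained. Cell number came from nuclear imaging at 20x. Bidirectional fit versus DMSO.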

Assay [5] is described as follows: APR_HepG2_MicrotubuleCSK_24hr: Apredica 24-hour HepG2 Assay for Microtubule CSK Stabilty (AID 2282909). The settings on record: HepG2 microtubule cytoskeleton imaging, actives raise or lower the signal. The gist of the method: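 HepG2 cells were treated 24 hr with compound at 0.39–200 uM in duplicate (0.5% DMSO final), then fixed and permeabilized. Alpha-tubulin immunofluorescence was imaged by high-content microscopy, with bidirectional fitting against DMSO and taxol as positive control.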

Assay [6] is described as follows: APR_HepG2_MitoticArrest_24hr: Apredica 24-hour HepG2 Assay for Mitotic Arrest (AID 2282910). To be noted: high-content imaging, actives raise or lower the signal. Put shortly: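 HepG2 human liver cells were exposed to compounds at 0.39–200 uM (10 concentrations, duplicate) in 0.5% v/v DMSO for 24 hr, then fixed and immunostained for phospho-histone H3 with Hoechst 33342. Mitotic arrest came from HCS fluorescent imaging, fitted bidirectionally against DMSO.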

Assay [7] is described as follows: APR_HepG2_MitoMembPot_24hr: Apredica 24-hour HepG2 Assay for Mitochondrial Membrane Potential (AID 2282911). The settings on record: imaging, actives raise or lower the signal. The gist of the method: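 Human hepatoma HepG2 cultures received ten compound concentrations up to 200 uM for 24 hr. Membrane-potential dye signal, captured by automated fluorescence microscopy, was scored for gain or loss against DMSO controls.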

Assay [8] is described as follows: APR_HepG2_MitoMass_24hr: Apredica 24-hour HepG2 Assay for Mitochondrial Mass (AID 2282912). To be noted: high-content imaging, actives raise or lower the signal. Put shortly:
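HepG2 cells exposed 24 hr to 0.39–200 uM compound, 0.5% v/v DMSO, in duplicate. Stained before fixation with 250 nM MitoTracker Red CMXRos for 30 min, then imaged at 20x with Hoechst nuclei. Fitted in both directions against DMSO.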

The nature of assay [9]: APR_HepG2_p53Act_24hr: Apredica 24-hour HepG2 Assay for p53 Activation (AID 2282913).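 Further: p53 protein immunofluorescence averaged per cell in HepG2 with Hoechst nuclei.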 To be noted: high-content imaging, actives raise or lower the signal. Put shortly:
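Automated fluorescence imaging quantifies p53 immunostaining in HepG2 cells after a 24 hr exposure (0.39–200 uM, duplicate, 0.5% DMSO). Nuclei are located by Hoechst 33342 staining.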

Assay [10] can be described thus: APR_HepG2_CellCycleArrest_72hr: Apredica 72-hour HepG2 Assay for Cell Cycle Arrest (AID 2282914). The settings on record: high-content imaging, actives raise or lower the signal. The gist of the method: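 Cell cycle arrest in HepG2 was scored from nuclear DNA content after 72 hr compound treatment (0.39–200 uM). Activity, either gain or loss, was fitted against the DMSO baseline.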

These results are taken from PubChem BioAssay (EPA / NIEHS).

Inconclusive results are not listed. Active and inactive are the calls of the source. How the source made its calls, unless noted: active means hit-call score of the fitted dose curve at least 0.9, where 1 is the maximum; inactive means score below 0.9.

`CCOC(N)=O`: the outcome in assay [1], in assay [2], in [3], in assay [4], in assay [5] and in assay [6] was inactive. The result in assay [7], in assay [8], in [9] and in assay [10] was inactive.

On to `Cc1cccc(O)c1C`, for which the compound was classed as inactive in [1].

Regarding `OCc1ccccc1`, the compound was classed as inactive in assay [1], in assay [2], in [3], in [4], in [5] and in assay [6]. Besides, the compound was classed as inactive in [7], in [8] and in [10].

Turning to `O=S1(=O)CCCO1`, the outcome in assay [1], in assay [2], in assay [3], in [4], in assay [5] and in [6] was inactive. Further, the outcome in assay [7], in assay [8], in assay [9] and in [10] was inactive.

On to `CCCCCOC(C)=O`, for which the call in assay [1], in assay [2], in assay [3], in [4], in assay [5] and in assay [6] was inactive. In addition, the compound was called inactive in [7], in assay [8] and in assay [10].

With `CCCC(CCC)C(=O)O`, the call in assay [1], in assay [2], in [3], in [4], in assay [5] and in assay [6] was inactive. The compound was classed as inactive in assay [7], in assay [8] and in [10].

As usually defined, the AC50 is the concentration at which the activity in the assay is half-maximal. On to `Cc1ncc([C@@H](CCCCCCc2ccc3c(n2)NCCC3)CC(=O)O)cn1`, for which the compound was classed as inactive in [1], in [2], in [3], in assay [4], in [5] and in assay [7]. Besides, the outcome in assay [10] was inactive. Besides, the concentration at half-maximal activity (AC50) in assay [6] was 0.0392 µM (active); in [8] it was 0.18 µM (active).

Take `CCCCCCCCCCCCCCCCOS(=O)(=O)O`: the result in [1], in assay [2], in assay [3], in assay [4], in assay [5] and in assay [6] was inactive. Further, the compound was classed as inactive in [7], in assay [8], in assay [9] and in [10].

Turning to `CCc1cccc(CC)c1N`, the call in [1], in [2], in [3], in assay [4], in assay [5] and in assay [6] was inactive. Besides, the result in assay [7], in assay [8], in assay [9] and in assay [10] was inactive.

`NCC(F)(F)C(F)(F)C(F)(F)C(F)(F)F`: the result in assay [1] was inactive.

Take `O=S(=O)(O)c1ccc(N=Nc2c(O)ccc3cc(S(=O)(=O)O)ccc23)cc1`: the call in assay [1], in assay [2], in [3], in assay [4], in assay [5] and in assay [6] was inactive. Further, the call in assay [7], in assay [8] and in [10] was inactive.

Consider `OC[C@H]1O[C@@](CO)(O[C@H]2O[C@H](CO)[C@@H](O)[C@H](O)[C@H]2O)[C@@H](O)[C@@H]1O`, for which the outcome in assay [1], in assay [2], in [3], in assay [4], in [5] and in assay [6] was inactive. Further, the outcome in assay [7], in assay [8] and in assay [10] was inactive.

`CC(C)CC(C)O` (configuration not stated): the call in assay [1], in assay [2], in assay [3], in assay [4], in assay [5] and in [6] was inactive. For the same compound, the compound was classed as inactive in assay [7], in assay [8] and in assay [10].

Turning to `O=C(Cl)C(F)(F)C(F)(F)C(F)(F)C(=O)Cl`, the result in assay [1] was inactive.

For the compound `Cc1nc(-c2ccccn2)ncc1C(=O)Nn1cc(C)c2cc(F)ccc21`, the outcome in assay [1], in [3] and in [5] was inactive. Further, the AC50 is 99.5 µM (active) in [2]; 88.7 µM (active) in [4]; 101 µM (active) in [6]; 100 µM (active) in [7]; 108 µM (active) in assay [8]; 162 µM (active) in [10].

As for `CCCCCCCC/C=C\CCCCCCCC(=O)OC[C@@H](O)[C@H]1OC[C@H](O)[C@H]1O`, the result in assay [1], in assay [2], in assay [3], in [4], in [5] and in assay [6] was inactive. For the same compound, the outcome in assay [7], in assay [8], in [9] and in assay [10] was inactive.

For `O=S(=O)(O)CCC(F)(F)C(F)(F)C(F)(F)C(F)(F)C(F)(F)C(F)(F)F`, the result in assay [1] was inactive.

Consider `CCCCCCOC(=O)CC(CC(=O)OCCCCCC)(OC(=O)CCC)C(=O)OCCCCCC`, for which, in assay [1], the AC50 was 50 µM (active). The result in [2], in assay [3], in assay [4], in [5], in [6] and in assay [7] was inactive. In addition, the result in assay [8] and in assay [10] was inactive.

With `c1ccc2cc3ccccc3cc2c1`, the figures for the AC50 in assay [2], in assay [4] and in assay [10] were 106 µM (active), 100 µM (active) and 110 µM (active), respectively. Also, the call in assay [3], in assay [5], in assay [6], in assay [7], in assay [8] and in assay [9] was inactive.

Consider `Cc1nccn1-c1ccc(Sc2cccc(C3(C(N)=O)CCOCC3)c2)cc1`, for which the outcome in [2], in assay [3], in assay [5], in assay [6] and in [7] was inactive. Moreover, the figures for the AC50 in assay [4], in assay [8] and in assay [10] were 3.13 µM (active), 19.8 µM (active) and 5.05 µM (active), respectively.
